The values that follow come from ChEMBL document CHEMBL3988442, “University of Dundee, Small-Polar-MMV Screening Library” (2021).

For some of these results: Measured potencies and affinities stand elsewhere.

What all share (design): scale not given: direction of the effect not stated beside the values
The target of assay [1] is Protein translocase subunit SecA (Escherichia coli (strain K12)) (UniProt P10408). The assay can be described thus: Assay to Identify E. coli SecA ATPase Inhibitors. Format: functional. The settings on record: 30 µM.
Chain of Protein translocase subunit SecA (Escherichia coli (strain K12)) (P10408 whole entry): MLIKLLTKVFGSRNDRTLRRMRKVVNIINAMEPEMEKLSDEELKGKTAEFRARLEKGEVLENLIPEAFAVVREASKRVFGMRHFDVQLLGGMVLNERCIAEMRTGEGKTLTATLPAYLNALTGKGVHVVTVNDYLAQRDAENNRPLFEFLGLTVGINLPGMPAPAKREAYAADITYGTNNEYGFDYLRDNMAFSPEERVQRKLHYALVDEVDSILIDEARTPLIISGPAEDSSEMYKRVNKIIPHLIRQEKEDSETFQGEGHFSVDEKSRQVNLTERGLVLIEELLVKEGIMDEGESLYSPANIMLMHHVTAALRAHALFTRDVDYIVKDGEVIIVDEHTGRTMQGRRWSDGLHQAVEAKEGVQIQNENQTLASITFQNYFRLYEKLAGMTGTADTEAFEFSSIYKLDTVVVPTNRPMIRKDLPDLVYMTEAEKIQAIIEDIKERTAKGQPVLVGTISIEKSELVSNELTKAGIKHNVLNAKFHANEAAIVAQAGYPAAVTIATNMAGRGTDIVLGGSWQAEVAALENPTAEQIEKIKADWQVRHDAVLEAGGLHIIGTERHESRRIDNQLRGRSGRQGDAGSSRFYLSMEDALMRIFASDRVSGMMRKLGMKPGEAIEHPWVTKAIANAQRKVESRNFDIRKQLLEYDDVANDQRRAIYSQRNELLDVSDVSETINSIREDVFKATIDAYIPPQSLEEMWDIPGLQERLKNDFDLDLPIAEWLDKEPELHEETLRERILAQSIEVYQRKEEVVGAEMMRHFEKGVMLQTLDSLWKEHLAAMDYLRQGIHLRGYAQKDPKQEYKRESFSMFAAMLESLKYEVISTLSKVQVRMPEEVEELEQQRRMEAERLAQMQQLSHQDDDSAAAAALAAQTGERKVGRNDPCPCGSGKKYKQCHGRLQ
The target of assay [2] is T1, Ubiquitin-activating enzyme e1, putative (Leishmania donovani (strain BPK282A1)) (UniProt E9BSI1).
T1 sequence (whole entry): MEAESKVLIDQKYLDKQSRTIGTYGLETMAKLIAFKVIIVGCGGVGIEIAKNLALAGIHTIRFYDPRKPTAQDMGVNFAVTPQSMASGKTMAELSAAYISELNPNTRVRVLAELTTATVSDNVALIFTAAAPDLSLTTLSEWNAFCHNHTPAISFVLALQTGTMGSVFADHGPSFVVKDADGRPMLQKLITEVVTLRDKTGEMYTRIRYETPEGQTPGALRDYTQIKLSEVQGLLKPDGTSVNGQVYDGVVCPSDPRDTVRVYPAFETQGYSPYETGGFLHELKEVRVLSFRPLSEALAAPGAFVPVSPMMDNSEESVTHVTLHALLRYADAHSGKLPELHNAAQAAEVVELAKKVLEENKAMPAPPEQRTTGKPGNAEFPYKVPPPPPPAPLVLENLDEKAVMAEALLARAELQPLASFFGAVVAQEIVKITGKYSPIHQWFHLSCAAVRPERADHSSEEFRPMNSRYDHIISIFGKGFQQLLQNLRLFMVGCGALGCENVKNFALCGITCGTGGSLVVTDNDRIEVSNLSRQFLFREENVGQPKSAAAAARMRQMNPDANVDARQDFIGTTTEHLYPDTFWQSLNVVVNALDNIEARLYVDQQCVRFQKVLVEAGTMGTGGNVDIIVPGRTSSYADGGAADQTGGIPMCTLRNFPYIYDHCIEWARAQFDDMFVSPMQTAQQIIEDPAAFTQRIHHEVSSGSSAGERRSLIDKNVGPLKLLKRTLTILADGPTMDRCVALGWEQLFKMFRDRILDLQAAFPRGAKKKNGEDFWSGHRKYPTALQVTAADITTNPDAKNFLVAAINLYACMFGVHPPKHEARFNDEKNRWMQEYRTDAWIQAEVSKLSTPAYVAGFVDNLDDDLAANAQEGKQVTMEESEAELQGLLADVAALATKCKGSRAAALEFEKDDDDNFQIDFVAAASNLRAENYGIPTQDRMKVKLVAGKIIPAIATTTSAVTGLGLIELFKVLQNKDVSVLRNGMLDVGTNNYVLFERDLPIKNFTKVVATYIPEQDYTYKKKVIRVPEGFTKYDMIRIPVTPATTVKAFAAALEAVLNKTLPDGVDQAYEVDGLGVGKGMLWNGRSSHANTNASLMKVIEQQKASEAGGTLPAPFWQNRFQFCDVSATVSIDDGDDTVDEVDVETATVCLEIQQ
Kind of assay: Leishmania donovani Ubiquitin Activating Enzyme (LdE1). The assay is classed as functional. The settings on record: 30 µM.

Assay [3] addresses AMP-activated protein kinase, AMPK (Homo sapiens) (UniProt P54646+O43741+P54619+Q9UGJ0+Q9Y478+Q13131+Q9UGI9). The assay can be described thus: AMP-dependent Kinase enzyme assay. An in vitro enzyme assay that detects ADP turnover that is directly proportional to AMPK activity. This uses naive AMPK that is activated during the assay with MK-8722. The settings on record: 30 µM. The assay is classed as functional.

The target in assay [4] is Sialic acid-binding Ig-like lectin 9 (Homo sapiens) (UniProt Q9Y336). Kind of assay: Hs-Siglec9 ALPHAscreen SOP 20170721. Particulars: 10 µM. (Bead proximity is the source of the signal in Alpha formats.)
Chain of Sialic acid-binding Ig-like lectin 9 (Homo sapiens) (Q9Y336 whole entry): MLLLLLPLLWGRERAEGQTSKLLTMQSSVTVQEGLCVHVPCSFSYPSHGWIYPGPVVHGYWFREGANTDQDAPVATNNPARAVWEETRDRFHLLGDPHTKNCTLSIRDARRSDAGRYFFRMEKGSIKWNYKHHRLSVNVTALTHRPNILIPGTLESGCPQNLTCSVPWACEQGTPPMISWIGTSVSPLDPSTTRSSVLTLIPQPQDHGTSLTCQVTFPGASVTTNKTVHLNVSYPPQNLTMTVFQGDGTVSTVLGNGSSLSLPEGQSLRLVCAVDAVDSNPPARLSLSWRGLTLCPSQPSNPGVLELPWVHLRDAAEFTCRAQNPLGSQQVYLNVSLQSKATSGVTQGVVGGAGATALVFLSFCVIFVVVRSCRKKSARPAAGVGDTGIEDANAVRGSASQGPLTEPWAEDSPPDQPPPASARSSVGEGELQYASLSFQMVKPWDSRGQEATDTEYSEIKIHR
In a further assay the test system is Trypanosoma cruzi. Kind of assay: Trypanosoma cruzi phosphomannomutase and mannose-1-phosphate guanylyltransferase assay. Format: functional. The settings on record: 10 µM.
Assay [5] deals with T2, Arginase-2, mitochondrial (Homo sapiens) (UniProt P78540).
T2 sequence (whole entry): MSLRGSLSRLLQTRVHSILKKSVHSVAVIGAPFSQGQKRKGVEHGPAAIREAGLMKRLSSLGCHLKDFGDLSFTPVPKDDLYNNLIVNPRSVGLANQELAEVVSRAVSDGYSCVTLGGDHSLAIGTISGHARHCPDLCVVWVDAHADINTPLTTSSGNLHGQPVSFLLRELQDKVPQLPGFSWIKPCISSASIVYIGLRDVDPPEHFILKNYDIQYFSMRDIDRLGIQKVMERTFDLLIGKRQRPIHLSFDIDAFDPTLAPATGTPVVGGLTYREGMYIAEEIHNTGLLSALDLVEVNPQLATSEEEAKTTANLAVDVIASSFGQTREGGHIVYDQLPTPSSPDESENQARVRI
The assay can be described thus: in vitro enzyme assay to detect the production of urea directly proportional to the activity of Arginase II. Also: in the data most compounds retested in dose-response had high values. The settings on record: 33.3 µM. Format: functional.

Assay [6] deals with T3, Proteasome subunit beta (Trypanosoma cruzi) (UniProt O96673).
T3 sequence (whole entry): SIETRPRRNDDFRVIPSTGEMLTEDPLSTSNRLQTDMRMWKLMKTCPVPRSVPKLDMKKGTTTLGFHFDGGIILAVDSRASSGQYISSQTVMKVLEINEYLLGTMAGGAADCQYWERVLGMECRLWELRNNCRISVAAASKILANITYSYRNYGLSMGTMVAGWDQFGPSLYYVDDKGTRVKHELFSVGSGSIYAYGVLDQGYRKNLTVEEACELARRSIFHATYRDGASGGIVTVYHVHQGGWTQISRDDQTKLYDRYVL
Kind of assay: Trypanosoma cruzi proteasome chymotrypsin-like activity (TcProtChymo) assay. Also: in the data most compounds retested in dose-response had high values. The assay is classed as functional. Particulars: 9.37 µM.

A further assay is filed under the species Homo sapiens. Kind of assay: To identify inhibition of the IFN signalling (Jak-Stat) pathway via expression of an eGFP reporter gene under the control of an IFN-stimulated response element (ISRE) containing MxA promoter. The assay is classed as functional. Particulars: 30 µM.
Assay [7] deals with T4, Tyrosyl-tRNA synthetase, putative (Trypanosoma cruzi (strain CL Brener)) (UniProt Q4DSP6).
T4 sequence (whole entry): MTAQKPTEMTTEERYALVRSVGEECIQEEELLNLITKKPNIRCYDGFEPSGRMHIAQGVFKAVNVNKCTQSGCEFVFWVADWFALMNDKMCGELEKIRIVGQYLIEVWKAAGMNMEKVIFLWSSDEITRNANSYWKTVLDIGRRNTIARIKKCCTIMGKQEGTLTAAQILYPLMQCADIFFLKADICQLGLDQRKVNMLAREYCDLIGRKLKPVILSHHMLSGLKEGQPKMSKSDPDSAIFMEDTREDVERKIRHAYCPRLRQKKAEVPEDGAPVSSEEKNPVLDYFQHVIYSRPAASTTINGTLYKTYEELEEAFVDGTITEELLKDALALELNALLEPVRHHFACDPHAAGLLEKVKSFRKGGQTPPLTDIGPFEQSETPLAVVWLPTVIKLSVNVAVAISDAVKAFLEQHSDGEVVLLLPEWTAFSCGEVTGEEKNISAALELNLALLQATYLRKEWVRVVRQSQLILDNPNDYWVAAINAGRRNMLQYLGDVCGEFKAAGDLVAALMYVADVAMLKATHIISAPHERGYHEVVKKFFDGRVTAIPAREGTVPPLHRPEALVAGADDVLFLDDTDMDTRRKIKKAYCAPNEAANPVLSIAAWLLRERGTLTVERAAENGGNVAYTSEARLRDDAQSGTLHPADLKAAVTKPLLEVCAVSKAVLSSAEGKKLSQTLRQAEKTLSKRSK
Kind of assay: Trypanosoma cruzi tyrosyl tRNA synthetase (TcYRS) _High Tyrosine SOP. Also: in the data most compounds retested in dose-response had high values. Format: functional. Particulars: 30 µM.

For assay [8], the target named is T4, Tyrosyl-tRNA synthetase, putative (Trypanosoma cruzi (strain CL Brener)). The assay can be described thus: Trypanosoma cruzi tyrosyl tRNA synthetase (TcYRS) SOP. The assay is classed as functional. Particulars: 30 µM.
The target in assay [9] is Chromo domain-containing protein 1 (Saccharomyces cerevisiae (strain ATCC 204508 / S288c) (Baker's yeast)) (UniProt P32657). Kind of assay: ScCHD-1 Enzyme Inhibition Assay. Also: in the data most compounds retested in dose-response had high values. The assay is classed as functional. The settings on record: 30 µM.
Chain of Chromo domain-containing protein 1 (Saccharomyces cerevisiae (strain ATCC 204508 / S288c) (Baker's yeast)) (P32657 whole entry, the tested form may be a part): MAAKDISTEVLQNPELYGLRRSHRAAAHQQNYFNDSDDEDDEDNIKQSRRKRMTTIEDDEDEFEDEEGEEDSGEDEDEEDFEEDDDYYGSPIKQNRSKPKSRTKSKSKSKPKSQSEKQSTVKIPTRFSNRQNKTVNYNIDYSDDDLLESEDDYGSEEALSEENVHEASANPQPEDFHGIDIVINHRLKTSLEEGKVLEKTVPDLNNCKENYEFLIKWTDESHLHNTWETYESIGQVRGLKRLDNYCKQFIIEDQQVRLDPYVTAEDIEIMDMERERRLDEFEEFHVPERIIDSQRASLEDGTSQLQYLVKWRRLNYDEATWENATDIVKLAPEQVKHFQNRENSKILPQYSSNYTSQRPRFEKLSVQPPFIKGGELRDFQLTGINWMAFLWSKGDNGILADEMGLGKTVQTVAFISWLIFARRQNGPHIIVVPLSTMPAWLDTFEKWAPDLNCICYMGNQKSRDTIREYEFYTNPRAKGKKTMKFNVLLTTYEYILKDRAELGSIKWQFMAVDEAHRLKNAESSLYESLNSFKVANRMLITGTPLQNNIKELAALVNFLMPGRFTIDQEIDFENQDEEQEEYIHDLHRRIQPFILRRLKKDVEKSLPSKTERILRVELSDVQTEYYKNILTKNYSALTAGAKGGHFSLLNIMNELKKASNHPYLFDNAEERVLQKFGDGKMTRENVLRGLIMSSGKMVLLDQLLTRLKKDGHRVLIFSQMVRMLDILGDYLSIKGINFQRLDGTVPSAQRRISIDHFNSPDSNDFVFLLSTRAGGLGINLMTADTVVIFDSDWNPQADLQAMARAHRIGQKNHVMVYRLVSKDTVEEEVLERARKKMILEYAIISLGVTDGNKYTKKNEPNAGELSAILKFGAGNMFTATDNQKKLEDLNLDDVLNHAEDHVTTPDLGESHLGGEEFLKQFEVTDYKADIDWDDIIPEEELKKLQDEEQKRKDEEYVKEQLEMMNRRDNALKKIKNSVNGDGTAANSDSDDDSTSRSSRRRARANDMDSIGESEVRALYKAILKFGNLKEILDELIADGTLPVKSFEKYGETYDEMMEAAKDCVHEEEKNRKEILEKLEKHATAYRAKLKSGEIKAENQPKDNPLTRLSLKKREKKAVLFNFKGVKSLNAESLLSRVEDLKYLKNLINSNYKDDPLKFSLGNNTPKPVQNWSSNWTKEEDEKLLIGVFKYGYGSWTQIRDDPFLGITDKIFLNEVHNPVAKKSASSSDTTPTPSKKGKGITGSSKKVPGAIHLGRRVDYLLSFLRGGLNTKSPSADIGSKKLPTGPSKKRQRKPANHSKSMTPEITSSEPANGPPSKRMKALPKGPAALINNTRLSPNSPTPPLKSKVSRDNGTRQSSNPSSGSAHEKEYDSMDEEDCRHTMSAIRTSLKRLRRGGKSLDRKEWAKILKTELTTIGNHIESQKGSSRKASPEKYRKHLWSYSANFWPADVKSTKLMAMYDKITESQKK

As for `CN(Cc1ccccn1)C1COC2(CCN(Cc3cccnc3)CC2)C1` (stereo unspecified), the Percent Effect is -2.78% in [1]; 16% in assay [2]; -2.32% in [3]; -9.58% in assay [4]; 4.72% in the assay on Trypanosoma cruzi; 49.2% in [5]. In addition, the Percent Effect is 12.1% in [6]; 17.1% in the assay filed under Homo sapiens; 5.32% in [7]; 16.7% in assay [8]; -7.71% in [9].
Regarding `NC(=O)c1csc(C(=O)N2CCCC(n3ccnc3)C2)c1` (stereo unspecified), the Percent Effect in assay [1] is -5.24%; in assay [2], 3.8%; in assay [3], 5.04%; in assay [4] it was 3%; in the assay on Trypanosoma cruzi it was 2.56%; in assay [5] it was 1.5%. Also, the Percent Effect in assay [6] is 7.72%; in the assay filed under Homo sapiens, -1.55%; in [7], 4.17%; in assay [8], 15.2%; in assay [9], -9.55%.
`Cc1ccc(F)cc1S(=O)(=O)N(C)CC(N)=O`: the Percent Effect was -2.13% in assay [1]; 11% in assay [2]; -2.95% in assay [3]; 2.8% in [4]; -1.19% with Trypanosoma cruzi; -2.79% in [5]. The Percent Effect in assay [6] was 14.8%; in the assay listed under Homo sapiens it was -1.31%; in assay [7], 9.38%; in assay [8], 16.1%; in assay [9], -0.907%.
As to `COc1ccc(CN2CC[C@H]3[C@H]2CCN3C(=O)c2cnn(C)c2)cc1`, the Percent Effect in assay [1] is -0.777%; in assay [2], 13.5%; in assay [3] it was 4.48%; in assay [4], -12.3%; with Trypanosoma cruzi, -3.23%; in [5], 2.87%. The Percent Effect was 12.2% in [6]; 9.65% in the assay listed under Homo sapiens; 1.08% in [7]; 7.69% in assay [8]; -5.75% in assay [9].
For the molecule `O=C(Nc1cccnc1)[C@H]1CO[C@H]2CCN(c3ncc(F)cn3)C[C@H]2C1`, the Percent Effect in [1] is -3.71%; in [2], 5.33%; in assay [3], 2.01%; in [4], 4.5%; in the assay on Trypanosoma cruzi, 0%; in assay [5], -55%. Moreover, the Percent Effect in assay [6] is 11.6%; in the assay listed under Homo sapiens it was -7%; in assay [7], 8.33%; in [8], 5%; in assay [9] it was -9.48%.
Consider `OC1CCCN(Cc2c(-c3ccco3)[nH]c3ncccc23)C1` (stereo unspecified), for which the Percent Effect in assay [1] was -4.22%; in [2] it was 25.7%; in assay [3], -13.3%; in [4], 19%; with Trypanosoma cruzi it was 2.17%; in assay [5] it was -1.16%. The Percent Effect in assay [6] was 11.1%; in the assay listed under Homo sapiens, 20.3%; in assay [7] it was 6.45%; in assay [8], 19.5%; in assay [9], -18.1%.
For `Cc1ccc2c(c1)OCCCC2NCc1nnc2n1CCCCC2` (stereo unspecified), the Percent Effect in assay [1] is -3.75%; in assay [2] it was 2.7%; in assay [3] it was -4.22%; in assay [4], 17.1%; in the assay on Trypanosoma cruzi, 5.57%; in assay [5], 2.23%. Also, the Percent Effect is 0.772% in assay [6]; -5.39% in the assay filed under Homo sapiens; -15.1% in assay [7]; 6.17% in assay [8]; -11.7% in assay [9].
`Clc1snnc1CN1CCOC(CNc2cccnn2)C1` (stereo unspecified): the Percent Effect in assay [1] was 0.0334%; in assay [2], -2.6%; in [3] it was -5.26%; in assay [4] it was 8.04%; in the assay with Trypanosoma cruzi, 5.8%; in [5], 5.34%. Further, the Percent Effect is 1.18% in [6]; -0.834% in the assay listed under Homo sapiens; 4.85% in assay [7]; 12.2% in [8]; -5.35% in [9].
Regarding `CC(NC(=O)NCc1ccc(Cl)s1)c1ccccn1` (stereo unspecified), the Percent Effect in [1] was -1.22%; in assay [2], 11.4%; in assay [3] it was 6.06%; in assay [4], 1.35%; with Trypanosoma cruzi it was -3.38%; in assay [5] it was 2.37%. For the same molecule, the Percent Effect in assay [6] is 5.49%; in the assay listed under Homo sapiens, 12.4%; in assay [7], 3.12%; in assay [8], 15.2%; in assay [9], -12.8%.
Take `Cn1cnc2c1CCN(Cc1noc(-c3ccccc3)n1)C2`: the Percent Effect in [1] was -4.07%; in assay [2], 15.8%; in assay [3], -9.94%; in assay [4] it was 14.2%; with Trypanosoma cruzi, 3.08%; in assay [5], -2.52%. Further, the Percent Effect in [6] was 1.27%; in the assay listed under Homo sapiens, -13.4%; in [7] it was 6.4%; in assay [8], 11.1%; in assay [9] it was 0.774%.
On to `CCOC(=O)NC(CNC(=O)c1ccccn1)CC(C)C` (stereo unspecified), for which the Percent Effect in assay [1] was -4.62%; in [2], 5.41%; in assay [3], 0.908%; in [4], -3.92%; with Trypanosoma cruzi it was -3.03%; in assay [5], 2.23%. Moreover, the Percent Effect is 4.72% in assay [6]; -2.89% in the assay listed under Homo sapiens; 2.15% in assay [7]; 8.64% in [8]; -5.52% in assay [9].
